Nrf2 inh: Nrf2 qHTS screen for inhibitors. A549 ARE-Fluc reporter, luciferase luminescence, 18-24 h. Potency, µM (highest dose often 46 µM), without a hit: top-dose activity change, negative = inhibition, usual class: inhibitors. 360,000 tested, 2.1% active; further: on the % scale 0 is the no-effect control and ±100 the full control effect; nearly all actives have a fitted effect of over 60% in size
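Two sequential reads on A549 ARE_Fluc cells exposed to compound for 18-24 h: a CellTiter-Fluor fluorescence read for viability, then a luciferase luminescence read for Nrf2/ARE activity.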
Nrf2 activator: qHTS of Nrf2 Activators. AREc32 ARE-luciferase reporter (MCF7-derived line), luminescence, 24 h. Potency, µM (titrated, usually from 46.1 µM), for inactives: at the top dose activation, actives largely listed as activators. 410,000 tested, 0.31% active; further: % of control where 0% means no effect; nearly all actives have a fitted effect of over 65% in size
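Nrf2 activation is followed as ARE-luciferase induction in the AREc32 line after one day of compound treatment; luminescence is read with Steady-Glo.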
ELG1 DNA repair: qHTS screen for small molecules that inhibit ELG1-dependent DNA repair in human embryonic kidney (HEK293T) cells expressing luciferase-tagged ELG1. 330,000 tested, 2.3% active. HEK293T ELG1-luciferase reporter, luminescence, 16 h; DNA damage induced by 5-fluorouridine. Potency, µM (titrated, usually from 46.1 µM), for the others: at the highest dose activity change, negative = inhibition, actives largely listed as inhibitors; further: on the % scale 0 is the no-effect control and ±100 the full control effect; nearly all actives have a fitted effect of over 55% in size
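Reporter activity after DNA damage by 5-fluorouridine is monitored. Compound-treated cells incubate 16 hr at 37 °C, then ONE-Glo is added for 30 min before luminescence reading.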
A549 viability: Nrf2 qHTS screen for inhibitors: counterscreen for cytotoxicity; A549 ARE-Fluc cells, CellTiter-Fluor viability, 18-24 h; AID 504648, 2011; 390,000 tested, 0.16% active; Potency, µM (doses to about 46 µM), without a hit: top-dose activity change, negative = cytotoxicity, actives largely listed as inhibitors; further: on the % scale 0 is the no-effect control and ±100 the full control effect
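A549 ARE-Fluc cells in 5% FBS OPTI-MEM, 5000 cells/well, rested 2 h then exposed to compounds in concentration-response for 18-24 h at 37 °C. Viability by CellTiter-Fluor fluorescence (Ex 405/Em 525) after 30 min; luciferase luminescence (BugLite, 15 min, RT) read afterwards.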
Active calls of the source: *; u = inconclusive; x = no result shown; [ ] = remark or other dose. Sampled rows, rich in hits. Any-hit rate of the full collection: about 3.7%. The call rests on the fitted dose curve; in most records, active means well fitted curve in the direction sought with a large enough effect; inconclusive means small, poorly fitted or top-dose-only effect, or another doubt; inactive means no such curve, though single readings can be large; an effect the other way counts as inactive or inconclusive. Potency means the concentration at half of the fitted maximal effect.

SMILES	Nrf2 inh	Nrf2 activator	ELG1 DNA repair	A549 viability
Cc1n(Cc2ccccc2)c2ccccc2[n+]1Cc1ccccc1	16µM*	-1%	u	-7%
COC(=O)c1ccc(NS(=O)(=O)c2cc3c4c(c2)CCC(=O)N4CCC3)cc1	23µM*	5%	22%	0%
O=c1c2ccccc2nc2sc(Nc3cccc(C(F)(F)F)c3)nn12	x	-1%	x	1%
COC(=O)C1=C(C)N(C)C(=O)NC1c1ccccc1 (stereo not drawn)	8%	0%	-7%	-4%
CCOC(=O)N1CCN(C(=O)c2ccc(CS(=O)(=O)c3ccccc3OC)o2)CC1	7%	-1%	u	-4%
COC(=O)c1c(-c2cccs2)csc1NC(=O)COc1ccc(C(C)(C)C)cc1	-21%	0%	x	13%
COc1ccc(-c2cc(C(F)(F)F)nc(SCC(=O)N3CCOCC3)n2)cc1OC	x	0%	8.2µM*	-8%
CC1(C)Cc2c(c(N3CCOCC3)nc3sc(C(N)=O)c(N)c23)CO1	-12%	0%	5.2µM*	0%
CCCCCCCCCC[n+]1cccc2c3ccccc3ccc21	-12%	-3%	2.3µM*	2%
CCCC(=O)NC(c1cccs1)c1cc([N+](=O)[O-])c2cccnc2c1O (stereo not drawn)	21µM*	0%	-17%	u
COc1cc(CNC(=O)c2cnc(SC)nc2-c2ccccc2)cc(OC)c1OC	20%	4%	x	-9%
CC(=O)n1cc([C@H]2C=C(C(=O)Nc3ccccc3)O[C@@H](OCc3ccc(CO)cc3)C2)c2ccccc21	7%	7%	9.2µM*	-16%
Cc1cc(C)nc(SCc2ccc(C(=O)N/N=C/c3cccc(O)c3O)cc2)n1	u	0%	-13%	-2%
N#C/C(=C(/O)COc1ccc(Cl)cc1)c1nc2ccccc2s1	23µM*	2%	u	16µM*
COn1c(C)c(C(C)=O)c2c3nonc3ccc21	x	-1%	21µM*	-2%
COc1ccc(NC(=O)CSc2nnc3ccc(-c4ccncc4)nn23)cc1	-27%	-1%	8.2µM*	-6%
COc1ccc(N2CCN(c3cc(C)nc4ccc(OC)cc34)CC2)cc1	-12%	3%	13µM*	-18%
COc1ccc(-c2ccccc2C2C3C=CCCC3(C)C(=O)N2Cc2ccccc2)cc1 (stereo not drawn)	u	x	x	-8%
O=C(NNC(=S)Nc1ccccc1)c1cc(-c2cccnc2)nc2ccccc12	-16%	0%	7%	5%
COc1ccc(-c2ccccc2[C@H]2[C@@H]3C=CC[C@@H](C)[C@@H]3C(=O)N2Cc2ccccc2)cc1	18µM*	3%	u	u
Cc1cccc2sc(=S)[nH]c12	x	10%	x	x
O=C(Nc1ccc(Cl)c(C(F)(F)F)c1)c1ccncc1	8%	1%	7%	-1%
CCOC(=O)c1c(C)[nH]c(C(=O)OCC(=O)Nc2sccc2C(N)=O)c1C	8.2µM*	-1%	u	u
CS(=O)(=O)N1CCN(c2ccccc2NC(=O)c2ccc3ccccc3c2)CC1	-12%	3%	12µM*	-20%
CC(C)C(=O)O/N=C(\N)c1ccc(Oc2ccc(Cl)cc2)c([N+](=O)[O-])c1	0%	3%	-6%	-13%
SMILES	Nrf2 inh	Nrf2 activator	ELG1 DNA repair	A549 viability
Cc1c(C)n(Cc2ccccc2)c2ncnc(N)c12	u	1%	16µM*	-24%
COc1ccc(CCn2c(C)nc3c(c(=O)c4ccccc4n3C)c2=O)cc1	12%	9%	u	0%
COc1ccccc1NC(=O)C1=C(C)Nc2nc(SCc3ccccc3)nn2C1c1ccccn1 (stereo not drawn)	-14%[9.27 µM]	0%	x	5%
CC1=C(C)C(=O)C(N2CCOCC2)=CC1=O	-18%	18%	u	3%
CC(C)NS(=O)(=O)c1ccc(OCC(=O)N2CCN(c3ccccc3F)CC2)cc1	-20%	5%	x	0%
CCOC(=O)N1CCN(S(=O)(=O)Cc2ccccc2)CC1	x	-1%	-2%	-6%
O=C(OCCOc1cccc(Cl)c1)c1cc(S(=O)(=O)N2CCCCC2)ccc1N1CCOCC1	12µM*	3%	5.2µM*	-17%
CCCCNC(=O)c1nn(C)c2c1CSc1ccccc1-2	21µM*	15%	x	-15%
COc1ccc(CCNc2cc(N3CCN(C(=O)c4ccc(C)cc4)CC3)ccc2[N+](=O)[O-])cc1OC	x	x	2.1µM*	x
CCCC1(CC)C(=O)NC(=O)N=C1N (stereo not drawn)	3%	0%	x	2%
Cc1nnc(NC(=O)c2nc(S(=O)(=O)Cc3ccccc3C)ncc2Cl)s1	u	6%	21µM*	-7%
COc1cccc(OCc2cc(C(=O)N(Cc3nccn3C)C(C)C)no2)c1	-34%	-1%	0%	0%
Cc1cc2nccc(-c3ccncc3)n2n1	u	0%	13µM*	1%
Cc1ccc(CN(C(=O)c2ccc([N+](=O)[O-])cc2)c2ccccn2)cc1	12%	0%	x	3%
Cn1nnc2c(NCc3c(F)cccc3F)ncnc21	x	1%	x	8%
COc1ccc(NS(=O)(=O)c2ccc(-c3cnc(C4CC4)o3)cc2)cc1OC	u	0%	1.8µM*	-16%
COc1ccc(N2CCN(C(=O)CCc3c(C)nn(-c4ccc(N5CCCC5)nn4)c3C)CC2)cc1	u	-1%	x	12%
O=C(Nc1nc(-c2ccc(S(=O)(=O)N3CCCCCC3)cc2)cs1)c1cccs1	6.5µM*	3%	13µM*	-11%
CNC(=S)N1CCN(c2nc(-c3cccc(OC)c3)cs2)CC1	18µM*	6%	2%	-4%
C=CCNC(=S)N/N=C/c1ccc(C)cc1C	18µM*	14%	u	-3%
COCCCNC(=O)C[C@H]1C[C@H](C(=O)N2CCCCC2)[C@@]2(CCc3ccccc3)c3[nH]c4ccc(Cl)cc4c3CCN2C1=O	u	1%	21µM*	u
COc1cccc(-c2csc(N3CCN(C(=S)Nc4ccc(Cl)cc4)CC3)n2)c1	21µM*	5%	u	-25%
Cc1ccc(-c2nc(CSCC(=O)NCCCN3CCOCC3)c(C)o2)cc1	27%	0%	-1%	-3%
CCOc1ccc(NC(=O)CSC2=Nc3ccccc3C3=NC(Cc4ccccc4)C(=O)N23)cc1 (stereo not drawn)	x	5%	x	-17%
Cc1cc(C)cc(NC(=O)CSc2nc(=O)[nH]c3c2CCC3)c1	x	3%	x	16%
O=C(Cc1cccs1)N/N=C\c1ccc([N+](=O)[O-])s1	u	0%	15µM*	-22%

Screening data deposited in PubChem by National Center for Advancing Translational Sciences (NCATS).
